Rows were chosen to be rich in hits. Some 2.1% of all compounds tested hit in one or more screens of this group.
YB-1 expr inh = YB-1 expression inhibition | 30,000 tested, 0.37% active | U2OS, qRT-PCR YB-1 vs CDIP delta delta Cp, 16 h; active compounds read high; zero = DMSO, each unit about twofold | delta delta Cp (YB-1 minus CDIP) (concentration not given with the values);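 active = delta delta Cp rounded down to an integer at or above 3, about 3 SD of DMSO wells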;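 note: higher means less YB-1 transcript or more CDIP transcript relative to DMSO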
ROS inducer = raises reactive oxygen species in U2OS cancer cells. 46,000 tested, 2% active. ROS induction (% of piperlongumine), % at 10 µM. AID 624156. U2OS ROS induction, H2DCF-DA fluorescence; in the data active = ROS induction above about 79%, passing the limit was not always enough;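 note: 0% = DMSO vehicle median and 100% = reference compound median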
Active calls of the source: *; ? = inconclusive; . = not tested or not shown.

SMILES | YB-1 expr inh | ROS inducer
Cc1cc(N(CC(=O)Nc2cccc(C(F)(F)F)c2)S(C)(=O)=O)ccc1Br | . | 10.5
CCCCN1C(=O)C(O)(CC(=O)c2ccco2)c2ccccc21 (stereo unspecified) | . | -1.9
O=c1cc(O)c2sc3nc(-c4cccnc4)c4c(c3c2[nH]1)CCCC4 | -0.392 | 0.1
C[C@@H]1CN([C@H](C)CO)C(=O)Cc2cc(NC(=O)CCN3CCOCC3)ccc2O[C@@H]1CN(C)C | -0.212 | 125.6*
C=C(C(=O)O)[C@@H]1CC[C@@]2(C)CC[C@@H](O)C(=C)C2C1 (stereo partly specified) | 3.58* | 51.1
CCOC(=O)CCCn1c(=O)c2cccn2c2ccccc21 | . | 1.3
C[C@@H]1CN([C@@H](C)CO)C(=O)c2cccc(NS(=O)(=O)c3cccs3)c2O[C@@H]1CN(C)Cc1ccc(-c2ccccc2)cc1 | -0.353 | 37.5
CCCN1CC=C2C(C#N)=C(N)C(C#N)(C#N)C3(C(=O)Nc4ccccc43)C2C1 (stereo unspecified) | 0.356 | 38.2
C[C@@H]1CN([C@H](C)CO)C(=O)Cc2cc(NC(=O)Nc3ccc4c(c3)OCO4)ccc2O[C@H]1CN(C)CC1CC1 | -0.14 | 127.8*
Cc1cc(=O)n2nc(N(C)CC(=O)N3CCCCC3)sc2n1 | . | -2.0
COc1ccc(C(=O)NCCc2nnc3ccc(SCC(=O)Nc4ccc(C)cc4C)nn23)cc1 | . | -12.9
COc1ccc(-c2cnc3c(c2)C(=O)N([C@H](C)CO)C[C@H](C)[C@H](CN(C)Cc2cccc(C(F)(F)F)c2)O3)cc1 | -0.0218 | 110.4*
Cc1ccc(-c2nn(CCC(=O)N3CCCC3)c(=O)c3ccccc23)cc1 | . | 12.7
COC(=O)c1ccccc1NC(=O)c1c(C)nn(-c2ccccc2)c1-n1cccc1 | . | 126.1*
O=C(NCc1ccccn1)c1cc(-c2ccccc2)on1 | . | -6.6
COc1ccc(C#Cc2cnc3c(c2)C(=O)N([C@H](C)CO)C[C@H](C)[C@H](CN(C)Cc2cccc(C(F)(F)F)c2)O3)cc1OC | -0.17 | 60.4
Cc1ccc2nc3ccc(NCc4ccccc4)nn3c(=O)c2c1 | . | -8.9
C[C@@H]1CN([C@@H](C)CO)C(=O)c2cccc(NC(=O)Nc3ccc(C(F)(F)F)cc3)c2O[C@H]1CN(C)Cc1ccc(C(=O)Nc2ccccc2N)cc1 | -0.213 | 91.0*
C[C@@H]1CN([C@H](C)CO)C(=O)Cc2cc(NS(=O)(=O)c3ccc(F)cc3)ccc2O[C@H]1CN(C)Cc1ccc2c(c1)OCO2 | -0.0458 | 129.3*
FC(F)(F)c1cccc(/C=N/n2cnnc2SCc2ccccc2)c1 | . | 4.3
Cc1ccc(NC(=O)COc2ccc3ccccc3c2Br)c([N+](=O)[O-])c1 | . | -29.5
C[C@H](CO)N1C[C@H](C)[C@H](CN(C)C(=O)Nc2ccccc2)Oc2ncc(-c3cc4ccccc4o3)cc2C1=O | -0.129 | 153.1*
Cn1c(=NC(=O)CCSc2ccccc2)sc2cc(Cl)ccc21 | . | -3.1
O=C1c2ccccc2-c2c(NCCc3ccccc3)c(=O)[nH]c3cccc1c23 | -0.481 | 813.2*
CCN(CC(=O)Nc1ccccc1OC)S(=O)(=O)c1ccc(C)cc1 | . | 14.4
SMILES | YB-1 expr inh | ROS inducer
CC(C)C(=O)N1N=C(c2ccccc2)CC1(O)C(F)(F)F (stereo unspecified) | . | -6.7
Cc1noc(C)c1NC(=O)Nc1ccc2c(c1)C(=O)N([C@H](C)CO)C[C@@H](C)[C@H](CN(C)C(=O)Nc1c(C)noc1C)O2 | 0.0662 | 104.8*
Cc1cc(C)c(OCC(=O)Nc2cccc(NC(=O)c3ccco3)c2)c(Br)c1 | . | 175.9*
O=C1C(Nc2ccccc2)=CC(=O)c2ncccc21 | 3.08* | ?
C[C@@H]1C[C@H]2OCC3=CCC[C@H]([C@]1(CC(O)c1ccoc1)C(=O)O)[C@]32CO (stereo partly specified) | 0.473 | 0.5
O=C(CCN(Cc1ccco1)S(=O)(=O)c1ccc(Cl)cc1)Nc1ccc(Cl)cc1 | . | -4.8
O=C(Nc1ccc(Cl)cc1)OCc1nccn1Cc1ccc(Cl)cc1 | . | -1.3
COc1ccc(C2C(C(=O)c3ccc(F)cc3)C(=O)C(=O)N2c2nnc(C)s2)cc1OC (stereo unspecified) | . | -11.4
C[C@H](CO)N1C[C@H](C)[C@H](CN(C)Cc2ccc3c(c2)OCO3)Oc2ccc(NS(=O)(=O)c3ccc(F)cc3)cc2CC1=O | 0.28 | 11.3
COc1cc2c(cc1OC)CN(C(=O)[C@@H]1[C@H]3C(=O)O[C@H](c4ccccc4)[C@H](c4ccccc4)N3[C@H](c3ccc(O)cc3)[C@@]13C(=O)Nc1ccccc13)CC2 | 0.261 | 48.1
CSc1nnc(-c2ccc(C(C)(C)C)cc2)n1C | . | -9.9
C/C=C/[C@@H](CCn1cc([C@H](O)c2ccccc2)nn1)[Si](C)(C)c1ccc(OC)cc1 | 0.144 | 3.2
C[C@H]1CN([C@@H](C)CO)C(=O)c2cccc(NC(=O)c3ccc(-c4nccs4)cc3)c2O[C@H]1CN(C)Cc1ccc(C(=O)Nc2ccccc2N)cc1 | -0.387 | 28.2
O=C(c1cc2ccccc2o1)N1CCCc2ccccc21 | . | 3.7
O=C(Cn1c(SCc2cccc(Cl)c2)nc2ccncc21)NCC1CCCO1 (stereo unspecified) | . | -13.6
O=C(Nc1nc2ccccc2s1)C1CC1 | . | -7.2
CCc1ccc(NC(=O)Cn2c(C(=O)OC)cc3oc4ccccc4c32)cc1 | . | -15.7
CC1(C)COC(CC(=O)c2ccncc2)=N1 | . | 3.3
C=C1C(=O)O[C@H]2C3=C(C)CCC[C@]3(C)C(=O)C[C@@H]12 | -0.036 | 84.3*
COc1ccc(S(=O)(=O)Nc2cccc3c2O[C@H](CN(C)Cc2ccc(Cl)c(Cl)c2)[C@H](C)CN([C@@H](C)CO)C3=O)cc1 | -0.00424 | 84.4*
CC(C)(C)NC(=O)c1ccccc1SCc1ccc(F)cc1 | . | -2.4
CNC[C@@H]1Oc2ccc(NC(=O)CCN3CCOCC3)cc2CC(=O)N([C@H](C)CO)C[C@H]1C | 9.51* | -19.6
Cc1ccc2nc3c(cc(C(=O)NCCN4CCOCC4)c(=N)n3CC3CCCO3)c(=O)n2c1 (stereo unspecified) | . | -1.4
C[C@@H]1CN([C@H](C)CO)C(=O)c2cc(NC(=O)Nc3ccc(F)cc3)ccc2O[C@@H]1CN(C)C(=O)Nc1ccc2c(c1)OCO2 | -0.138 | 3.7
N#Cc1c(/N=C/c2ccccc2)sc2c1CCCC2 | -0.243 | -2.3
SMILES | YB-1 expr inh | ROS inducer
Cc1n[nH]c(=O)c2nc(-c3ccccc3)sc12 | . | -14.4
COCCOC(=O)N1C(=O)[C@@]2(c3cc(C#CCNC(N)=O)ccc31)[C@H](C(=O)N1CCc3cc(OC)c(OC)cc3C1)[C@H]1C(=O)O[C@H](c3ccccc3)[C@H](c3ccccc3)N1[C@@H]2c1ccccc1OCCO | -0.2 | 0.4
COc1cc(-c2noc(-c3c(-c4ccccc4Cl)noc3C)n2)cc(OC)c1OC | . | 117.4*
O=c1c(S(=O)(=O)c2ccccc2)cn(Cc2ccc(F)cc2)c2ccc(F)cc12 | . | 12.9
O=C(c1ccccc1Cl)N1CCN(c2ccc([N+](=O)[O-])c(NCc3cccnc3)c2)CC1 | . | 78.7*
Cc1ccc(S(=O)(=O)Nc2cccc3c2O[C@H](CN(C)Cc2ccc(Oc4ccccc4)cc2)[C@H](C)CN([C@H](C)CO)C3=O)cc1 | 0.0934 | 125.0*
C[C@H](CO)N1C[C@H](C)[C@H](CN(C)C)Oc2c(NC(=O)c3ccncc3)cccc2C1=O | 3.55* | 17.6
C[C@@H]1CN([C@H](C)CO)C(=O)Cc2cc(NC(=O)C3CCCCC3)ccc2O[C@H]1CN(C)CC1CC1 | 0.313 | 95.3*
C[C@@H]1CN([C@H](C)CO)C(=O)Cc2cc(NC(=O)Cc3cn(C)c4ccccc34)ccc2O[C@@H]1CN(C)Cc1ccc(Oc2ccccc2)cc1 | 0.0387 | 130.6*
Cc1cccc(CN(C)C[C@@H]2Oc3ncc(-c4cccc(C(F)(F)F)c4)cc3C(=O)N([C@H](C)CO)C[C@@H]2C)c1 | -0.29 | 103.6*
COC(=O)C(CC#Cc1ccc2c(c1)[C@]1(C(=O)N2)[C@H](c2ccc(O)cc2)N2[C@H](c3ccccc3)[C@H](c3ccccc3)OC(=O)[C@H]2[C@@H]1C(=O)N1CCCCCCC1)C(=O)OC | 0.0946 | 39.6
C[C@@H]1CCCCO[C@@H](CN(C)C(=O)NC2CCCCC2)[C@@H](C)CN([C@H](C)CO)C(=O)c2cc(NS(C)(=O)=O)ccc2O1 | -0.576 | -9.1
CC(C)CN(CC(C)C)C(=O)Nc1ccccc1C(F)(F)F | . | -6.6
